Measurements from PubChem BioAssay (EPA / NIEHS).
Values joined by “and” are separate entries in the source; they are usually repeats but may differ in a detail not shown here. Identical values can stand only once. Where a structure was tested more than once in an assay, its records may differ in their call. Active and inactive are the calls of the source. Rule for the calls: active = hit-call score of the fitted dose curve at least 0.9, where 1 is the maximum; inactive = score below 0.9.

Legend:
[1] = molecular target: Bile acid receptor (Homo sapiens) (UniProt Q96RI1); experiment: ATG_IR1_CIS: Attagene CIS-FACTORIAL HepG2 Assay for human Nuclear Receptor Subfamily 1 Group H Member 4 (NR1H4), IR1 submotif (AID 2282946); details: IR1 reporter transcription, actives raise or lower the signal
Bile acid receptor (Homo sapiens), sequence (Q96RI1 whole entry, looked up): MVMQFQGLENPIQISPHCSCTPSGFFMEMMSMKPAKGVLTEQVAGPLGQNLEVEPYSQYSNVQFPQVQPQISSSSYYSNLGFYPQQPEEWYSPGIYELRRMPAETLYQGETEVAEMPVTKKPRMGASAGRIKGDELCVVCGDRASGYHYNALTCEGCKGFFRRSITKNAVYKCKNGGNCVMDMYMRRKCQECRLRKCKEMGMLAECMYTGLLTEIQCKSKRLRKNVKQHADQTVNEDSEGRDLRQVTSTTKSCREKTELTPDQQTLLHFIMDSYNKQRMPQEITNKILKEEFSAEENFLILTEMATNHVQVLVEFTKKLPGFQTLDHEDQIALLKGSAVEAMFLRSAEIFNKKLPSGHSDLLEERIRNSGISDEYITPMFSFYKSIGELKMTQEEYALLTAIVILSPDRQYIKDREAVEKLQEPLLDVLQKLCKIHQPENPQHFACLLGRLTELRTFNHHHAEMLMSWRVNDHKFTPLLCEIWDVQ
In short: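 Readout: reporter transcript levels by RT-PCR with fluorescent capillary electrophoresis, from HepG2 cells transiently transfected with multiplexed cis-regulated reporters and dosed 24 h. Gain- or loss-of-signal fitted versus DMSO negative control.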

[2] = ATG_GRE_CIS: Attagene CIS-FACTORIAL HepG2 Assay for human Glucocorticoid Response Elements (GRE) (AID 2282947); details: HepG2 GRE cis-reporter, Attagene multiplex mRNA; actives raise or lower the signal
In short: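 HepG2, transient cis-reporter transfection, 24 h. Reporter mRNA: RT-PCR then CE, fluorescence. Fit both directions vs DMSO.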

[3] = ATG_ISRE_CIS: Attagene CIS-FACTORIAL HepG2 Assay for human Interferon Regulatory Factor 1 (IRF1) binding to an Interferon-Stimulated Response Element (ISRE) (AID 2282948); details: HepG2 ISRE cis-reporter (Attagene), mRNA transcription readout; actives raise or lower the signal
In short: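 Multiplexed mRNA reporter readout in human liver HepG2 cells: cis-element-driven reporters transfected, compound added for 24 h, transcripts amplified, fluorescently labelled and sized by capillary electrophoresis; curve fitting bidirectional against DMSO.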

[4] = ATG_M_32_CIS: Attagene CIS-FACTORIAL HepG2 Assay for M32 Transcription Factor (Internal Marker) (AID 2282949); details: HepG2 Attagene cis-factorial M32 reporter, mRNA; actives raise or lower the signal;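 note: background control marker of the multiplexed CIS panel rather than a real target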
In short: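 Using DMSO as baseline, bidirectional curve fits were applied to reporter mRNA signals. These came from transiently transfected HepG2 cells exposed for 24 h, with RNA analysed by RT-PCR, FAM primer extension, HpaI digestion and CE.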

[5] = ATG_M_06_CIS: Attagene CIS-FACTORIAL HepG2 Assay for M06 Transcription Factor (Internal Marker) (AID 2282950); details: HepG2 Attagene CIS-FACTORIAL M06 internal marker reporter; actives raise or lower the signal
In short: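 Steps: transfect HepG2 with multiplexed cis-element reporter constructs; dose chemical 24 h; extract RNA with DNase treatment; reverse-transcribe, PCR-amplify, 6-FAM label, HpaI digest; separate fragments by capillary electrophoresis. Activity fitted both directions versus DMSO.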

[6] = molecular target: Hypoxia-inducible factor 1-alpha (Homo sapiens) (UniProt Q16665); experiment: ATG_HIF1a_CIS: Attagene CIS-FACTORIAL HepG2 Assay for human Hypoxia Inducible Factor 1 (HIF1A) (AID 2282951); details: HepG2 Attagene cis-factorial HIF1a reporter transcription; actives raise or lower the signal
Hypoxia-inducible factor 1-alpha (Homo sapiens), sequence (Q16665 whole entry, looked up): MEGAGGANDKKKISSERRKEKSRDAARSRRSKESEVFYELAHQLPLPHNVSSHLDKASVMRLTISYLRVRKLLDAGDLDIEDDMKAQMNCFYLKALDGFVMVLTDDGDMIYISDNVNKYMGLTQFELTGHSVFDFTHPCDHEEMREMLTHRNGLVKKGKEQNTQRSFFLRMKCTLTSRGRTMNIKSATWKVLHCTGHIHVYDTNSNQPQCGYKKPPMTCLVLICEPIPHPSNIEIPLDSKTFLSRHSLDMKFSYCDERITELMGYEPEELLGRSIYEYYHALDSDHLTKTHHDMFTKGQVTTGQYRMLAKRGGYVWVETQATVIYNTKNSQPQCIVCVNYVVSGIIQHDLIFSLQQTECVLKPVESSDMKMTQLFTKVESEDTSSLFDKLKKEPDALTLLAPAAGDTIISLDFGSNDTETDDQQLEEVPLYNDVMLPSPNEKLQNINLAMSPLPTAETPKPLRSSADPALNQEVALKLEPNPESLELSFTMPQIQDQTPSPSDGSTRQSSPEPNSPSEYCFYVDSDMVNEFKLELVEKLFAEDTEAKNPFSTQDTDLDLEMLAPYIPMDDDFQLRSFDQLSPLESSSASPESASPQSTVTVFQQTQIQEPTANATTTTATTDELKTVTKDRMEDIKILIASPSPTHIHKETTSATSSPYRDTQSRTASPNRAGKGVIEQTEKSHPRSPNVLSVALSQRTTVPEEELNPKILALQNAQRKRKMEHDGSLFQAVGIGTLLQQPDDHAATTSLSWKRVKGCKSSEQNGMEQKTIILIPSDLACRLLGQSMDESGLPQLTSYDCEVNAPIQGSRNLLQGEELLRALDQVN
In short: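 Measures endogenous transcription-factor activity through cis-regulated reporter mRNA in HepG2. Cells dosed 24 h; transcripts quantified by RT-PCR with 6-FAM-labelled products separated by capillary electrophoresis; DMSO serves as negative control.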

[7] = molecular target: Hepatocyte nuclear factor 6 (Homo sapiens) (UniProt Q9UBC0); experiment: ATG_HNF6_CIS: Attagene CIS-FACTORIAL HepG2 Assay for human Hepatocyte Nuclear Factor 6 (HNF6) (AID 2282952); details: HepG2 Attagene cis-factorial HNF6 reporter transcription; actives raise or lower the signal
Hepatocyte nuclear factor 6 (Homo sapiens), sequence (Q9UBC0 whole entry, looked up, the tested form may be a part): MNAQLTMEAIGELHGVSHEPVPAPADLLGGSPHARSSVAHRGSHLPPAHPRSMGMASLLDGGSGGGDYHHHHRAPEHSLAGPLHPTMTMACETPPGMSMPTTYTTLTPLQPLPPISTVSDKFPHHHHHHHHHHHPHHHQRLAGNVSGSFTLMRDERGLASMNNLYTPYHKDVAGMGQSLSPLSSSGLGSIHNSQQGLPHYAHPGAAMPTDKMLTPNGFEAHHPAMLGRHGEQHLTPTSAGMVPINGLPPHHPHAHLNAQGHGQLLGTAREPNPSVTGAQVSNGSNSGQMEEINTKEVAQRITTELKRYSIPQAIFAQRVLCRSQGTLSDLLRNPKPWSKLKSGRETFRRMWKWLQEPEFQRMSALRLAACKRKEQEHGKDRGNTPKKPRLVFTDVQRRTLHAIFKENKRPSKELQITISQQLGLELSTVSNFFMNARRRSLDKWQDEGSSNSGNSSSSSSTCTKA
In short: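 First, HepG2 cells were transfected with the multiplexed cis reporter library and dosed with chemical for 24 h. Next, RNA was reverse-transcribed, PCR-amplified and fluorescently labelled. Finally, HpaI-digested fragments were read by capillary electrophoresis.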

[8] = molecular target: Heat shock factor protein 1 (Homo sapiens) (UniProt Q00613); experiment: ATG_HSE_CIS: Attagene CIS-FACTORIAL HepG2 Assay for human Heat Shock Transcription Factor 1 (HSE) (AID 2282953); details: HepG2 HSE cis-reporter, Attagene RNA transcription; actives raise or lower the signal
Heat shock factor protein 1 (Homo sapiens), sequence (Q00613 whole entry, looked up, the tested form may be a part): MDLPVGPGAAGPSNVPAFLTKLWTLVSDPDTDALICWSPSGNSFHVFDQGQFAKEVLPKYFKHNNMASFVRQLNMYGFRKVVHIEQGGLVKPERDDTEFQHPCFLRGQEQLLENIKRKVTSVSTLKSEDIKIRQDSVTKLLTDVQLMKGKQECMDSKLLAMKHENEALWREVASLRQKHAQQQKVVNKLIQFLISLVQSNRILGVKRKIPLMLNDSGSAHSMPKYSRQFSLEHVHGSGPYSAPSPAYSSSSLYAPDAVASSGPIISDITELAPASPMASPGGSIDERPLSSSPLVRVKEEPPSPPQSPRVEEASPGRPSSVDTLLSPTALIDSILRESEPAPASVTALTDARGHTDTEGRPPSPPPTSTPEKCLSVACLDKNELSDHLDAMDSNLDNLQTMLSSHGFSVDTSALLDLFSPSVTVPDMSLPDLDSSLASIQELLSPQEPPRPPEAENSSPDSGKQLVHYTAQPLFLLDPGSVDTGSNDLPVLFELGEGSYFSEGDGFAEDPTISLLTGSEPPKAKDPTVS
In short: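 Cells were transfected with cis-element-driven reporter constructs, dosed for 24 h, then total RNA was reverse-transcribed and reporter cDNA amplified, FAM-labelled and digested with HpaI. Fragments were resolved by capillary electrophoresis; gain or loss was fitted against DMSO.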

[9] = ATG_MRE_CIS: Attagene CIS-FACTORIAL HepG2 Assay for human Metal Responsive Element (MRE) (AID 2282954); details: HepG2 MRE cis-reporter transcription, Attagene multiplex; actives raise or lower the signal
In short: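 Readout: capillary electrophoresis of 6-FAM-labelled, HpaI-digested RT-PCR reporter products. System: HepG2 cells carrying transient multiplexed cis reporters, dosed 24 h. Analysis: bidirectional fit, DMSO baseline.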

[10] = ATG_PBREM_CIS: Attagene CIS-FACTORIAL HepG2 Assay for human Phenobarbital-responsive Enhancer Module (PBREM) (AID 2282955); details: HepG2 PBREM cis-reporter, Attagene multiplexed transcription; actives raise or lower the signal
In short: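 Fluorescence of labelled reporter cDNA fragments, resolved by capillary electrophoresis, gives mRNA induction in transfected HepG2 cells treated for 24 h; DMSO serves as negative control and baseline.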

[11] = molecular target: Paired box protein Pax-6 (Homo sapiens) (UniProt P26367); experiment: ATG_Pax6_CIS: Attagene CIS-FACTORIAL HepG2 Assay for human Paired Box 6 (PAX6) (AID 2282956); details: HepG2 CIS-FACTORIAL PAX6 reporter transcription, RNA readout; actives raise or lower the signal
Paired box protein Pax-6 (Homo sapiens), sequence (P26367 whole entry, looked up): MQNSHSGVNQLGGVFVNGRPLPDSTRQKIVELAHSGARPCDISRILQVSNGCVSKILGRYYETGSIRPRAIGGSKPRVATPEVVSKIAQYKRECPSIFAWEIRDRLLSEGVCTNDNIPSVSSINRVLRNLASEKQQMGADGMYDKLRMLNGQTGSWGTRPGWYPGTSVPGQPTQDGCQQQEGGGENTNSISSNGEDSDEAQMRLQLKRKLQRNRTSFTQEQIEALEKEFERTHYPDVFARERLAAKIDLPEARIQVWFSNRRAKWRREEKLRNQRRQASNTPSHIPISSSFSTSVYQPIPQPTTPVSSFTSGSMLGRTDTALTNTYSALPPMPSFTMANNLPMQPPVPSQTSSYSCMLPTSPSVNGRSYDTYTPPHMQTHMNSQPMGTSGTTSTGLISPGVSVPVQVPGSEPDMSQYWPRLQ
In short: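 Fluorescent RT-PCR products separated by capillary electrophoresis report PAX6-linked promoter mRNA in HepG2 cells 24 h post-dose. Curves fitted bidirectionally, DMSO as negative control.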

[12] = ATG_PXRE_CIS: Attagene CIS-FACTORIAL HepG2 Assay for human Pregnane X Receptor Element (PXRE) (AID 2282957); details: HepG2 Attagene CIS-FACTORIAL PXRE reporter, mRNA; actives raise or lower the signal
In short: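 After a 24 h chemical incubation, total RNA from transfected HepG2 cells was reverse-transcribed and reporter cDNA amplified, FAM-labeled, HpaI-digested and sized by capillary electrophoresis. DMSO served as baseline for bidirectional curve fitting.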

[13] = ATG_PPRE_CIS: Attagene CIS-FACTORIAL HepG2 Assay for human Peroxisome Proliferator-activated Response Element (PPRE) (AID 2282958); details: HepG2 PPRE cis-element reporter, Attagene transcription factor profiling; actives raise or lower the signal
In short: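 Cells are first transfected transiently with the multiplexed reporter library, then dosed for 24 h. Total RNA is reverse-transcribed, amplified, fluorescently end-labeled and HpaI-cut before capillary electrophoresis; activity is fitted bidirectionally against DMSO controls.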

[14] = ATG_RORE_CIS: Attagene CIS-FACTORIAL HepG2 Assay for human RAR-related Orphan Receptor Element (RORE) (AID 2282959); details: HepG2 Attagene cis-factorial RORE reporter, mRNA; actives raise or lower the signal
In short: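 Cells were HepG2 carrying transfected cis-regulated reporter constructs, dosed for 24 hours. Total RNA was reverse-transcribed and reporter cDNA amplified, fluorescently labeled and sized by capillary electrophoresis. Activity was fitted bidirectionally relative to DMSO.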

[15] = ATG_SREBP_CIS: Attagene CIS-FACTORIAL HepG2 Assay for human Sterol Regulatory Element Binding (SREBP) (AID 2282962); details: HepG2 Attagene cis-factorial SREBP reporter, mRNA; actives raise or lower the signal
In short: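 Endogenous factor activity is measured in HepG2 through multiplexed reporter units under cis-element control. Following a 24 h incubation, reporter transcripts are reverse-transcribed, PCR-amplified and sized by capillary electrophoresis; activity is fitted in both directions relative to DMSO.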

[16] = molecular target: Signal transducer and activator of transcription 3 (Homo sapiens) (UniProt P40763); experiment: ATG_STAT3_CIS: Attagene CIS-FACTORIAL HepG2 Assay for human Signal Transducer and Activator of Transcription 3 (STAT3) (AID 2282963); details: HepG2, Attagene cis-factorial STAT3 reporter transcription; actives raise or lower the signal
Signal transducer and activator of transcription 3 (Homo sapiens), sequence (P40763 whole entry, looked up): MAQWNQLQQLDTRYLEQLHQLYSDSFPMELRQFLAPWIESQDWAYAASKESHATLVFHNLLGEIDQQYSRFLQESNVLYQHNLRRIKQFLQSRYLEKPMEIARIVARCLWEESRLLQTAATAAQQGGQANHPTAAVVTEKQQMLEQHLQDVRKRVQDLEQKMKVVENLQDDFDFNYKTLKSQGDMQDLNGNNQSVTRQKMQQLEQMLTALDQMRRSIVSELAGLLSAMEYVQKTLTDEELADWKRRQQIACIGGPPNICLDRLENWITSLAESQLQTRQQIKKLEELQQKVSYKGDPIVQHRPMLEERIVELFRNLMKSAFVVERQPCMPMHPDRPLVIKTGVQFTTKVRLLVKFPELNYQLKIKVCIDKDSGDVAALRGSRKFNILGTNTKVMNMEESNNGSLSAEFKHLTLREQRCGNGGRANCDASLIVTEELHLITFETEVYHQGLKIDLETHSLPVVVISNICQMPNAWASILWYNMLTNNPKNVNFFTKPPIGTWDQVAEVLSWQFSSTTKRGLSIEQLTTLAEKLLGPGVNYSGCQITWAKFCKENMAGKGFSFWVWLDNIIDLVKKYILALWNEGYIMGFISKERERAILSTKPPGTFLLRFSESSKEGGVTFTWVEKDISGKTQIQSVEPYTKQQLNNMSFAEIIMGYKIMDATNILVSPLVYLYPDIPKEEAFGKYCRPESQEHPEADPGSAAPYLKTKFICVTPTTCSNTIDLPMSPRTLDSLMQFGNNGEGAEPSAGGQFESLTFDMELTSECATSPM
In short: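 Uses human liver HepG2 transiently carrying cis-regulated reporter transcription units. Following 24 h dosing, reporter mRNA induction was detected by RT-PCR and capillary electrophoresis, analysed bidirectionally versus DMSO.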

[17] = ATG_TA_CIS: Attagene CIS-FACTORIAL HepG2 Assay for human TA Basal Promoter (AID 2282964); details: HepG2 Attagene CIS-factorial TA basal promoter reporter; actives raise or lower the signal
In short: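 Steps: transfect HepG2 with MRTUs; dose 24 h; isolate RNA, DNase-treat, reverse-transcribe; PCR and FAM-label reporter cDNA; digest with HpaI 2h at 37 C; run capillary electrophoresis. Activity fitted both directions against DMSO.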

[18] = ATG_TCF_b_cat_CIS: Attagene CIS-FACTORIAL HepG2 Assay for human T-Cell-Factor with beta-catenin (TCF/b-cat) (AID 2282965); details: HepG2 TCF/beta-catenin cis-reporter transcription, actives raise or lower the signal
In short: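 Using capillary electrophoresis as the read-out, labelled reporter cDNA fragments from transiently transfected HepG2 were sized and quantified. Exposure lasted 24 hours; activity in either direction was referenced to DMSO.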

[19] = ATG_Sox_CIS: Attagene CIS-FACTORIAL HepG2 Assay for human SRY-box transcription factor (SOX) (AID 2282960); details: HepG2 Attagene cis-factorial SOX reporter, mRNA; actives raise or lower the signal
In short: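 Transient MRTU transfection of HepG2; 24 h compound incubation; TriZol RNA, oligo(dT) RT, PCR, 6-FAM primer extension, HpaI cut, CE. Bidirectional fit, DMSO = baseline.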

[20] = molecular target: Transcription factor Sp1 (Homo sapiens) (UniProt P08047); experiment: ATG_Sp1_CIS: Attagene CIS-FACTORIAL HepG2 Assay for human Specificity Protein 1 (Sp1) (AID 2282961); details: HepG2 Sp1 cis-reporter transcription, actives raise or lower the signal
Transcription factor Sp1 (Homo sapiens), sequence (P08047 whole entry, looked up): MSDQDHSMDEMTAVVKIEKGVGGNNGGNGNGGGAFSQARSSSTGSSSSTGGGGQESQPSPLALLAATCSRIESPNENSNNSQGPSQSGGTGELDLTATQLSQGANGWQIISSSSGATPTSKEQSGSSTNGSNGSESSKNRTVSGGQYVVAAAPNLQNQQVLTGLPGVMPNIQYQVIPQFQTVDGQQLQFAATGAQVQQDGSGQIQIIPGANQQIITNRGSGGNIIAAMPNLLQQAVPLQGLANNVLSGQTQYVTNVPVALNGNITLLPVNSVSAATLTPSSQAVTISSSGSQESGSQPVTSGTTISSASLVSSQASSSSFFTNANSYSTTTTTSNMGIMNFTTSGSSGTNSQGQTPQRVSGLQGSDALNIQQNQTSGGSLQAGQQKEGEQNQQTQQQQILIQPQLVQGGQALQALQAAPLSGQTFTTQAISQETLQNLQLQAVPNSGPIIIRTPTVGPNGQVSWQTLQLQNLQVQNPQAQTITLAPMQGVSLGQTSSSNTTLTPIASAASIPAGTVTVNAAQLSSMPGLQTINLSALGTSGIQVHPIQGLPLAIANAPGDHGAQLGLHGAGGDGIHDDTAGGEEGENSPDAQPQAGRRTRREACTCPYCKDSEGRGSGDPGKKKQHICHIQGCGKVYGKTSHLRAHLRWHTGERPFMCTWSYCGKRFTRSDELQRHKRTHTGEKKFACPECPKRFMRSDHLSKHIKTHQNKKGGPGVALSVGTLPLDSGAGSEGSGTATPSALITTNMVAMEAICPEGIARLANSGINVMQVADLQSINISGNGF
In short: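 Endogenous Sp1 activity was gauged in human liver HepG2 cells bearing transfected reporter units under a cis-regulating promoter. After 24 h dosing, reporter mRNA was quantified by RT-PCR with capillary electrophoresis, and activity fitted bidirectionally versus DMSO.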

Measured: AC50

O=C(O)CN(CC(=O)O)CC(=O)O
not listed: [19] | [20]
inactive: all other assays above

NC(=Nc1ccccc1)Nc1ccccc1
active: [3] 5.79 µM | [11] 34.6 µM | [14] 29.5 µM | [18] 6.54 µM
not listed: [9] | [10] | [16] | [19] | [20]
inactive: all other assays above

O=C(Oc1ccccc1)c1cccc(C(=O)Oc2ccccc2)c1
active: [13] 104 µM
not listed: [9]
inactive: all other assays above

CC(COCC(C)OC(=O)c1ccccc1)OC(=O)c1ccccc1 (stereo unspecified)
active: [12] 35.3 µM
not listed: [9] | [16] | [20]
inactive: all other assays above

CN(C)C(=O)NC1(c2ccccc2)CCN(CC[C@@]2(c3ccc(F)c(F)c3)CN(C(=O)c3ccccc3)CCO2)CC1
active: [6] 47.9 µM | [9] 57.9 µM | [12] 2.43 µM | [15] 26.8 µM | [18] 100 µM
not listed: [10] | [14] | [16] | [19] | [20]
inactive: all other assays above

CCN(CC)CCOc1ccc(C(=C(Cl)c2ccccc2)c2ccccc2)cc1
active: [1] 5.65 µM and 4.78 µM | [6] 9.35 µM | [7] 11.4 µM | [8] 14.3 µM | [11] 10.4 µM | [12] 945 nM [middle of 4 runs] | [14] 9.35 µM | [15] 2.59 µM [middle of 4 runs] | [17] 11.2 µM
inactive: [1] | [2] | [3] | [4] | [5] | [6] | [7] | [8] | [10] | [11] | [13] | [14] | [17] | [18]

O=C(NS(=O)(=O)/C=C/c1cccs1)c1ccc(F)cc1Br
active: [12] 13.7 µM | [18] 11.4 µM
not listed: [16]
inactive: all other assays above
